Screening data from PubChem BioAssay.
In the library only some 17% were active in any assay of this set; here they are far more common.
TDP1 block = inhibitors of human tyrosyl-DNA phosphodiesterase TDP1; 350,000 compounds, 0.28% hits; Potency, µM (top dose mostly 130 µM), inactives show at the highest dose activity change, negative = inhibition, hits mostly inhibitors; Q9NUW8; recombinant TDP1, AlphaScreen DNA substrate cleavage; also: % is scaled to controls: 0 for no effect and ±100 for the full control effect; nearly all actives have a fitted effect of over 40% in size
Target sequence (Q9NUW8 whole entry, looked up): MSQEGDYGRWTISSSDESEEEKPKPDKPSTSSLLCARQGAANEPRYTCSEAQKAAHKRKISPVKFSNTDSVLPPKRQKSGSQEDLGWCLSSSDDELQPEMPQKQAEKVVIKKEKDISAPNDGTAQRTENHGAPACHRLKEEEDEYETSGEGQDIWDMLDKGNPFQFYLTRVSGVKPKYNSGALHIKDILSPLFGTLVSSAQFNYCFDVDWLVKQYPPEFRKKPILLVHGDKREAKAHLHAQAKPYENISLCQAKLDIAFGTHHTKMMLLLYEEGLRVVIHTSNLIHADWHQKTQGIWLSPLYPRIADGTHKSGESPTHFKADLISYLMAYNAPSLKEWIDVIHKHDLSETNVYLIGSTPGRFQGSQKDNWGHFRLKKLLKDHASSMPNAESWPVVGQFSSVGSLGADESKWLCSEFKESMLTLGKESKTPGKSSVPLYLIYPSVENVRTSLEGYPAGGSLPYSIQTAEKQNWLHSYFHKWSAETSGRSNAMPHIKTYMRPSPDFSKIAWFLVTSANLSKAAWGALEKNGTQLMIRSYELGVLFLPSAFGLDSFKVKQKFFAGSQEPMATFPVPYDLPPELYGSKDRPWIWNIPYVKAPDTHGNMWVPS
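E. coli-derived human Tdp1, 1 nM final. Cpd preinc 15 min RT; substrate 15 nM final, 5 min RT; AS bead mix 10 ug/ml final, 10 min RT. Signal loss = tyrosine-FITC cleavage. No-enzyme wells = max signal.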
TDP1 cell CPT = growth inhibition of DT40 Tdp1-/-;hTDP1 cells with camptothecin (screen for TDP1 inhibitors); chicken DT40 Tdp1-/-;hTDP1 cells + 20 nM CPT, ATP luminescence, 48 h; Potency, µM (doses to about 46.2 µM), for the others: top-dose activity change, negative = growth inhibition, actives largely listed as inhibitors; 420,000 compounds, 12% hits; AID 686979; also: % is scaled to controls: 0 for no effect and ±100 for the full control effect; nearly all actives have a fitted effect of over 55% in size
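Chicken DT40 Tdp1-/- cells complemented with human TDP1, 400 cells/well, exposed to compounds plus 20 nM camptothecin for at least 48 h at 37 C; viability read as ATP content by CellTiter-Glo luminescence.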
DT40 TDP1 no CPT = qHTS for Inhibitors of human tyrosyl-DNA phosphodiesterase 1 (TDP1): qHTS in cells in absence of CPT; DT40 Tdp1-/- hTDP1 cells, no CPT, ATP luminescence, 48 h; Potency, µM (highest dose often 46.2 µM), for the others: at the top dose activity change, negative = growth inhibition, hits mostly inhibitors; 420,000 compounds, 15% hits; also: % is scaled to controls: 0 for no effect and ±100 for the full control effect; nearly all actives have a fitted effect of over 55% in size
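Chicken DT40 Tdp1-/- cells stably complemented with human TDP1 were seeded at 400 cells/well with DMSO in place of 20 nM camptothecin. After compound pinning, cells grew at least 48 hr at 37 °C; viability read by CellTiter-Glo luminescence.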
ClpP mod = qHTS Assay for Activators of ClpP; ATP-dependent Clp protease proteolytic subunit (Bacillus subtilis (strain 168)), P80244; purified B. subtilis ClpP, FRET peptide cleavage, 20 min; Potency, µM (top dose mostly 57.5 µM), for inactives: at the top dose activity change, negative = active; 340,000 compounds, 1.9% hits; active = well fitted falling curve with a large enough effect; inconclusive = small, poorly fitted or top-dose-only effect; inactive = no such curve, though single readings can be large or run the other way; also: the source files actives as falling curves though it sought activators and does not explain the sign; nearly all actives have a fitted effect of over 65% in size
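FRET quenching reversal measured ClpP activation: 10 microg/mL B. subtilis ClpP at pH 8 with the FRET-FV decapeptide, read at 430 nm after 320 nm excitation. The 20-min minus 0-min signal was scaled between DMSO/no-enzyme wells and ADEP (5.8 microM final).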
* marks the source's active call; other numbers are inactive results; [ ] = remark or other dose. Unless noted, calls follow the shape of the dose curve; as a rule, active = well fitted curve in the direction sought with a large enough effect; inconclusive = small, poorly fitted or top-dose-only effect, or another doubt; inactive = no such curve, though single readings can be large; an effect the other way counts as inactive or inconclusive. Potency is read from the fitted curve at half-maximal effect.

`Cc1ccccc1N1CC(c2nc3ccccc3n2Cc2ccc(Br)cc2)CC1=O` (stereo not given) gave TDP1 block 8.6%, TDP1 cell CPT inconclusive, DT40 TDP1 no CPT 16.4µM* and ClpP mod -0.2%.
`COc1ccc(NCc2cccn2-c2nnc(N3CCOCC3)s2)cc1OC` gave TDP1 block 3.2%, TDP1 cell CPT -20.1%, DT40 TDP1 no CPT inconclusive and ClpP mod -2.3%.
For Cc1ccc(Sc2c(C(=O)Nc3ccc(F)cc3F)c(C(F)(F)F)nn2C)cc1 the results were TDP1 block -4.8%, TDP1 cell CPT 18.4µM*, DT40 TDP1 no CPT inconclusive and ClpP mod -1.6%.
`Cc1c(C(=O)N(Cc2ccc(N(C)C)cc2)C2CCS(=O)(=O)C2)oc2ccccc12` (stereo not given) gave TDP1 block 10.6%, TDP1 cell CPT 29.1µM*, DT40 TDP1 no CPT inconclusive and ClpP mod -1.3%.
`COc1ccc(NC(=O)C2(C)CCN2Cc2cccc(OC)c2F)cc1OC` (stereo not given) gave TDP1 cell CPT 23.1µM*, DT40 TDP1 no CPT 13µM* and ClpP mod -2.3%.
For CN(C(=O)CCc1ccccc1F)C1CCCN(Cc2ccccc2F)C1 (stereo not given) the results were TDP1 cell CPT 18.4µM*, DT40 TDP1 no CPT 16.4µM* and ClpP mod 0.4%.
O=C(NC1CCCCC1)C1c2ccccc2OCC(=O)N1CCc1c[nH]c2ccccc12 (stereo not given) was read as TDP1 cell CPT -21.9%, DT40 TDP1 no CPT 25.9µM* and ClpP mod -0.5%.
`CCCCN(CCCC)CCCNC(=O)c1ccc2nc(N3CCCCC3)sc2c1` gave TDP1 block 1.0%, TDP1 cell CPT inconclusive, DT40 TDP1 no CPT 23.1µM* and ClpP mod -10.8%.
CCCCc1nc2ccccc2n1CC(=O)N(COCC)c1c(C)cccc1CC was read as TDP1 cell CPT inconclusive, DT40 TDP1 no CPT inconclusive and ClpP mod 0.3%.
For CC(C)C(=O)N1CCN(c2ccc([N+](=O)[O-])c(NC(C)c3ccccc3)c2)CC1 (stereo not given) the results were TDP1 block 7.0%, TDP1 cell CPT inconclusive, DT40 TDP1 no CPT 16.4µM* and ClpP mod 1.1%.
For CCNC(=O)NC(=O)C(C)OC(=O)c1oc2ccccc2c1CSC1CCCCC1 (stereo not given) the results were TDP1 block 2.7%, TDP1 cell CPT inconclusive, DT40 TDP1 no CPT inconclusive and ClpP mod 0.2%.
Cc1ccc(-n2[nH]c(C)c(C=Nc3cc(C)ccn3)c2=O)cc1 was read as TDP1 block -1.1%, TDP1 cell CPT inconclusive, DT40 TDP1 no CPT inconclusive and ClpP mod 0.1%.
For CCOc1cc(/C=C/C(=O)OCC(=O)N(CC)C2CCS(=O)(=O)C2)cc(Cl)c1OC (stereo not given) the results were TDP1 cell CPT -9.9%, DT40 TDP1 no CPT 4.7% and ClpP mod -15.0%.
`CCCCC/C=C\C/C=C\C/C=C\CCCCCCC(=O)NCCCC(=O)O` gave TDP1 block 9.3%.
For O=C(C[n+]1cc(-c2ccc(Cl)cc2)n2c1CCC2)Nc1nc(-c2ccccc2)cs1 the results were TDP1 block 7.1%, TDP1 cell CPT inconclusive, DT40 TDP1 no CPT 5.8µM* and ClpP mod -2.8%.
Screening COC(=O)c1c(C)[nH]c(C(=O)CSc2ncnc3sc(-c4ccccc4)cc23)c1C returned TDP1 block 5.3%, TDP1 cell CPT 18.4µM*, DT40 TDP1 no CPT 16.4µM* and ClpP mod -3.3%.
Screening O=C(C1=NOC(CNc2ncc(C(F)(F)F)cc2Cl)C1)N1CCOCC1 (stereo not given) returned TDP1 block 2.7%, TDP1 cell CPT 0.461µM* and DT40 TDP1 no CPT -9.2%.
Cc1ccc(C(C)C)c(OCC(=O)OCC(=O)c2c(N)n(C)c(=O)n(C)c2=O)c1 was read as TDP1 block 1.6%, TDP1 cell CPT -0.9%, DT40 TDP1 no CPT 16.4% and ClpP mod -1.5%.
Screening CCOC(=O)[C@@H](C)N(Cc1ccc(OC)cc1)S(=O)(=O)N(Cc1ccccc1)[C@H](C(=O)OC)C(C)C returned TDP1 block -2.5%, TDP1 cell CPT inconclusive, DT40 TDP1 no CPT -92.7% and ClpP mod -0.2%.
For O=S(=O)(Nc1ccc(-c2csc(-c3ccccc3)n2)cc1)c1ccc(F)cc1 the results were TDP1 block 5.3%, TDP1 cell CPT inconclusive, DT40 TDP1 no CPT inconclusive and ClpP mod -3.1%.
OC1(c2ccc(OC(F)F)cc2)CSC(=Nc2cccnc2)N1C1CC1 (stereo not given) was read as TDP1 block 8.0%, TDP1 cell CPT 20.6µM*, DT40 TDP1 no CPT 16.4µM* and ClpP mod -1.0%.
`O=S(OCCN1CCCC1)C(c1ccccc1)c1ccccc1` (stereo not given) gave TDP1 cell CPT inconclusive, DT40 TDP1 no CPT inconclusive and ClpP mod -3.0%.
Screening O=S(=O)(Cc1ccccc1)c1nnnn1-c1ccccc1 returned TDP1 block 5.6%.
Screening COc1ccc(CCNC(=O)CN(c2ccccc2OC)S(=O)(=O)c2ccc(C)cc2)cc1 returned TDP1 block 4.2%, TDP1 cell CPT 20.6µM*, DT40 TDP1 no CPT 23.1µM* and ClpP mod -0.5%.
`C[C@@](N)(C(=O)O)c1ccc(P(=O)(O)O)cc1` gave TDP1 block 10.3%[56.1 µM], TDP1 cell CPT 11.2% and DT40 TDP1 no CPT -7.8%.
`COCCNc1nc2cc(-c3ccccc3)sc2c(=O)n1C` gave TDP1 cell CPT inconclusive, DT40 TDP1 no CPT inconclusive and ClpP mod 4.8%.
Screening Cc1csc(NC(=O)c2ccco2)n1 returned TDP1 block 3.3%, TDP1 cell CPT -0.3%, DT40 TDP1 no CPT -16.6% and ClpP mod 22.4µM*.
c1ccc(Oc2nc(-c3ccccn3)nc3ccccc23)cc1 was read as TDP1 block 10.3%, TDP1 cell CPT 2.59µM* and DT40 TDP1 no CPT 2.06µM*.
Screening O=C(O)c1ccccc1[O-].O=C(O)c1ccccc1[O-].[Zn+2] returned TDP1 cell CPT -5.8% and DT40 TDP1 no CPT 0.1%.
For CCOC(=O)c1cc2c(=Cc3ccc(N(C)C)cc3)c3ccccc3n2[n+]1C the results were TDP1 cell CPT 0.581µM*, DT40 TDP1 no CPT 0.461µM* and ClpP mod -11.1%.
Screening CCCCN(C)CCN1C(=O)C2C(C(=O)Nc3cccc(OC)c3)C3C=CC2(O3)C1C(=O)NC1CCCCC1C (stereo not given) returned TDP1 block 2.1%, TDP1 cell CPT -7.6% and DT40 TDP1 no CPT inconclusive.
NC(=O)NC(=O)c1nccnc1C(=O)O was read as TDP1 block -2.5%, TDP1 cell CPT -1.5%, DT40 TDP1 no CPT -19.8% and ClpP mod -0.5%.
